# Data published in PubChem BioAssay (EPA / NIEHS).
# Activity calls are given as the source filed them. Rule for the calls: active = hit-call score of the fitted dose curve at least 0.9, where 1 is the maximum; inactive = score below 0.9.
# Assay: CCTE_Padilla_ZF_Score.General: CCTE's 144 Hour Post-fertilization zebrafish Assay Score for General Malformation, Padilla Lab (AID 2284411)
# Procedure, shortened: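 Wild-type zebrafish embryos were plated singly at 6-8 hpf in 10% Hanks' and exposed in sealed wells at 26C until rinsed on 5 dpf. At 6 dpf two blinded assessors scored mortality, hatching and malformations by stereomicroscopy; gain-of-signal versus DMSO.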
SMILES,outcome,AC50
Nc1cc([N+](=O)[O-])cc(Cl)c1O,inactive,–
O=S(=O)(OCC(F)(F)F)C(F)(F)C(F)(F)C(F)(F)C(F)(F)F,inactive,–
O=C(O)C(F)(F)C(F)(F)C(F)(F)C(F)(F)C(F)(F)C(F)(F)C(F)F,inactive,–
NC(=O)C(F)(F)C(F)(F)C(F)(F)C(F)F,inactive,–
CO[Si](C)(CCC(F)(F)C(F)(F)C(F)(F)C(F)(F)C(F)(F)C(F)(F)F)OC,inactive,–
OCC(O)CC(F)(F)C(F)(F)C(F)(F)C(F)(F)C(F)(F)C(F)(F)C(F)(F)C(F)(F)F (stereo not given),–,11.8 µM (active)
CC(C)CCCC(C)CCO (stereo not given),inactive,–
O=C(O)C(F)(F)C(F)(F)C(F)(F)OC(F)(F)F,inactive,–
O=C(c1ccccc1)c1ccc(O)cc1O,inactive,–
OCCCCC(F)(F)C(F)(F)C(F)(F)C(F)(F)F,–,21 µM (active)
O=S(=O)(O)CCC(F)(F)C(F)(F)C(F)(F)C(F)(F)F,inactive,–
c1ccc(C[P+](c2ccccc2)(c2ccccc2)c2ccccc2)cc1,inactive,–
O=C(O)C(F)(F)C(F)(F)C(F)(F)C(=O)O,inactive,–
CCN(CC)c1ccc(C=O)cc1,inactive,–
CN1CN(C)CN(C)C1,inactive,–
C[Si](Cl)(Cl)CCC(F)(F)C(F)(F)C(F)(F)C(F)(F)C(F)(F)C(F)(F)F,inactive,–
NC(O)(C(F)(F)F)C(F)(F)F,–,85 µM (active)
O=C(O)C(F)(F)OC(F)(F)C(F)(F)OC(F)(F)C(F)(F)OC(F)(F)F,inactive,–
OCC(O)CC(F)(F)C(F)(F)C(F)(F)C(F)(F)F (stereo not given),inactive,–
CCN(CCO)S(=O)(=O)C(F)(F)C(F)(F)C(F)(F)C(F)(F)C(F)(F)C(F)(F)C(F)(F)C(F)(F)F,inactive,–
OC(O)C(F)(F)C(F)(F)F,inactive,–
OCC(F)(F)C(F)(F)C(F)(F)C(F)(F)C(F)(F)C(F)(F)CO,–,47.7 µM (active)
C=CC(=O)OCCC(F)(F)C(F)(F)C(F)(F)C(F)(F)F,–,76.7 µM (active)

# Assay: CCTE_Padilla_ZF_Score.Blood_pooling: CCTE's 144 Hour Post-fertilization zebrafish Assay Score for Blood Pooling, Padilla Lab (AID 2284415)
# Procedure, shortened: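 Wild-type outbred zebrafish embryos, one per well in 10% Hanks', exposed from 6–8 hpf in sealed plates at 26C on 14:10 h light:dark, rinsed at 5 dpf. Blinded stereomicroscope scoring of blood pooling at 6 dpf; gain-of-signal versus DMSO.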
SMILES,AC50,outcome
O=S(=O)(OCC(F)(F)F)C(F)(F)C(F)(F)C(F)(F)C(F)(F)F,33.3 µM (active),–
O=C(O)C(F)(F)C(F)(F)C(F)(F)C(F)(F)C(F)(F)C(F)(F)C(F)F,–,inactive
NC(=O)C(F)(F)C(F)(F)C(F)(F)C(F)F,–,inactive
CO[Si](C)(CCC(F)(F)C(F)(F)C(F)(F)C(F)(F)C(F)(F)C(F)(F)F)OC,–,inactive
OCC(O)CC(F)(F)C(F)(F)C(F)(F)C(F)(F)C(F)(F)C(F)(F)C(F)(F)C(F)(F)F (stereo not given),–,inactive
O=C(O)C(F)(F)C(F)(F)C(F)(F)OC(F)(F)F,–,inactive
OCCCCC(F)(F)C(F)(F)C(F)(F)C(F)(F)F,–,inactive
O=S(=O)(O)CCC(F)(F)C(F)(F)C(F)(F)C(F)(F)F,–,inactive
O=C(O)C(F)(F)C(F)(F)C(F)(F)C(=O)O,–,inactive
C[Si](Cl)(Cl)CCC(F)(F)C(F)(F)C(F)(F)C(F)(F)C(F)(F)C(F)(F)F,–,inactive
NC(O)(C(F)(F)F)C(F)(F)F,–,inactive
O=C(O)C(F)(F)OC(F)(F)C(F)(F)OC(F)(F)C(F)(F)OC(F)(F)F,–,inactive
OCC(O)CC(F)(F)C(F)(F)C(F)(F)C(F)(F)F (stereo not given),–,inactive
CCN(CCO)S(=O)(=O)C(F)(F)C(F)(F)C(F)(F)C(F)(F)C(F)(F)C(F)(F)C(F)(F)C(F)(F)F,–,inactive
OC(O)C(F)(F)C(F)(F)F,–,inactive
OCC(F)(F)C(F)(F)C(F)(F)C(F)(F)C(F)(F)C(F)(F)CO,–,inactive
C=CC(=O)OCCC(F)(F)C(F)(F)C(F)(F)C(F)(F)F,–,inactive
